Assay results from PubChem BioAssay AID624296 (National Center for Advancing Translational Sciences (NCATS), 2012).
The campaign covered roughly 350,000 compounds. About 9,900 (2.8%) were called active. Inconclusive results (about 15%) are left out. Calls come from the whole dose curve; as a rule, active = well fitted activation curve with a large enough effect; inconclusive = small, poorly fitted or top-dose-only effect; inactive = no such curve, though single readings can be large or run the other way. What follows is part of a selection rich in actives, with near analogues and random picks from the rest.

test: A quantitative high throughput screen for small molecules that induce DNA re-replication in MCF 10a normal breast cells.; note: nearly all actives have a fitted effect of over 50% in size; for activity, positive = re-replication: % of control where 0% means no effect; conditions: MCF 10A DNA re-replication, Hoechst nuclear intensity, 48 h; series mostly up to 46.1 µM; activity, positive = re-replication: at the top concentration
Potency is the fitted concentration of half-maximal effect.

| Structure (SMILES) | activity, positive = re-replication | Potency |
| --- | --- | --- |
| O=C(Nc1cccc(S(=O)(=O)N2CCCCC2)c1)c1ccc2c(c1)OCO2 | -37.9% (inactive) |  |
| COc1ccc(CNC(=O)[C@H](Cc2c[nH]c3ccccc23)NC(C)=O)cc1OC | -1.5% (inactive) |  |
| CC1=Nn2c(nnc2-c2ccccc2)SC1 | -3.17% (inactive) |  |
| O=C(NCc1cccnc1)c1cccnc1Sc1ccc(Cl)cc1 | 1.68% (inactive) |  |
| COc1ccccc1C1CCN(c2ccc([N+](=O)[O-])cn2)CC1 | 19.6% (inactive) |  |
| CN(C)CCCN(C(=O)COc1ccccc1)c1nc2c(Cl)cccc2s1 | 0.434% (inactive) |  |
| CCn1c(=O)cc(SCC(=O)NCCC2=CCCCC2)c2ccccc21 | 1.51% (inactive) |  |
| Cc1ccc(S(=O)(=O)N(C)CC(=O)NCC(c2ccc(F)cc2)N2CCOCC2)cc1 (stereo unspecified) | -1.57% (inactive) |  |
| COc1ccc(/C=C/C(=O)Nc2cccnc2)cc1OC | -3.51% (inactive) |  |
| CC(C)=C(NC(=O)c1ccccc1)C(=O)N/N=C(\C)c1ccccc1O | -3.76% (inactive) |  |
| CCOc1ccc(C(=O)NC2CCN(C(=O)Nc3ccccc3OC)CC2)cc1 | 0.507% (inactive) |  |
| CC[C@]12c3[nH]c4ccc(OC)cc4c3CCN1C(=O)C(CC(=O)NCCN1CCOCC1)C[C@@H]2C(=O)N1CCN(C(=O)C2CC2)CC1 (stereo partly specified) | 1.05% (inactive) |  |
| CCOc1ccc(C(=O)CCN2CCOCC2)cc1 |  | 18.4 µM (active) |
| CC1=CC(C)(C)Nc2ccc(OC(=O)CN3C(=O)C4CCCCC4C3=O)cc21 (stereo unspecified) |  | 7.31 µM (active) |
| Cc1cccc(N=C2NC(=O)/C(=C/c3cn(C)c4ccccc34)S2)c1 |  | 10.3 µM (active) |
| Cc1noc(C)c1NC(=O)Nc1cccc2c1O[C@H](CN(C)S(=O)(=O)c1c(C)noc1C)[C@@H](C)CN([C@H](C)CO)C2=O | 1.25% (inactive) |  |
| C/[N+]([O-])=C\c1ccc([N+](=O)[O-])o1 | 14.2% (inactive) |  |
| COc1ccccc1CNC(=O)c1ccc(Cl)c(S(=O)(=O)N2CCCC2)c1 | 14.6% (inactive) |  |
| CC1CCCCC1NC(=O)NC(=O)COC(=O)C1=NN(c2ccccc2)C(=O)CC1 (stereo unspecified) | 3.38% (inactive) |  |
| CCN(CC)CCNC(=O)c1ccc(NC(=O)c2cc(-c3ccncc3)nc3ccccc23)cc1 | 8.64% (inactive) |  |
| CC(=O)Nc1ccc(NC(=O)c2sc3nc4c(c(-c5ccc(C)cc5)c3c2N)CCC4)cc1 |  | 5.8 µM (active) |
| CC1(C(=O)OCC(=O)Nc2ncc(Cl)cc2Cl)CC1(Cl)Cl (stereo unspecified) | 1.07% (inactive) |  |
| CC(C)(C)OC(=O)N(Cc1ccccc1)Cc1ccc(OCc2cccc(NC(=O)c3ccccc3)c2)cc1 | 14.3% (inactive) |  |
| Cn1c2ccccc2c(=O)c2c(O)cccc21 | 0.882% (inactive) |  |
| OCC1(CO)CC2(C1)CC(CO)(CO)C2 | -1.42% (inactive) |  |
| COc1ccc(OC)c(/C(C)=N\NC(=O)c2cc3cc(Cl)ccc3n2C)c1 |  | 14.6 µM (active) |

| Structure (SMILES) | activity, positive = re-replication | Potency |
| --- | --- | --- |
| O=C(NNC(=O)C1CCCC1)c1ccc(F)cc1 | -0.515% (inactive) |  |
| O=C(c1ccc(Oc2ccc(Cl)cc2)c([N+](=O)[O-])c1)N1CCCC1 | 6.4% (inactive) |  |
| Cc1ccc(C)c(NC(=O)C(c2ccccc2)N2CCN(CC(=O)NC3CC3)CC2)c1 (stereo unspecified) | -1.84% (inactive) |  |
| CCc1ccccc1NC(=O)CN(C)C(=O)c1cc(C2CC2)nn1-c1ccccc1 | 11.7% (inactive) |  |
| Cc1cccc(NS(=O)(=O)c2ccc(C)c(C(=O)NCC(c3ccccc3)N(C)C)c2)c1 (stereo unspecified) | 15.4% (inactive) |  |
| Cc1cccc2c1N(CC(=O)OC(C)C)C(=O)C2=O | 10.9% (inactive) |  |
| CCC1=Nc2cc(C(=O)NCCCN3CCOCC3)ccc2Sc2ccc(Br)cc21 | 26.8% (inactive) |  |
| CCc1nc(C)cn1S(=O)(=O)c1cc([N+](=O)[O-])ccc1Cl |  | 6.51 µM (active) |
| CCOC(=O)C1=C(NC(=S)NC(=O)c2ccccc2)c2ccccc2CC1(C)C |  | 4.11 µM (active) |
| COC(=O)[C@]1(Cc2ccccc2)N[C@H](CN(C)S(=O)(=O)c2ccc(OC(F)(F)F)cc2)[C@@H]2C(=O)N(Cc3ccccc3)C(=O)[C@@H]21 | 9.99% (inactive) |  |
| C[C@H](NS(=O)(=O)c1ccc(Cl)cc1)C(=O)OCC(=O)N1CCOCC1 | -7.44% (inactive) |  |
| COc1cccc(N2CCN(CC(=O)Nc3ccnn3C3CCCC3)CC2)c1 | 8.58% (inactive) |  |
| OC(c1nc2ccc(F)cc2[nH]1)C(O)c1nc2ccc(F)cc2[nH]1 (stereo unspecified) | -16.9% (inactive) |  |
| Cc1ccc(S(=O)(=O)Cc2cc(-c3ccc(Cl)cc3)no2)cc1 | 17.2% (inactive) |  |
| Cc1ccc(S(=O)(=O)N(C)C2(C)CCS(=O)(=O)C2)cc1 (stereo unspecified) | 1.42% (inactive) |  |
| Cc1ccc(NC(=O)c2cccc(S(=O)(=O)N3CCCc4ccccc43)c2)nc1 | 15.6% (inactive) |  |
| Cc1nnc(N/N=C/c2cccs2)[nH]c1=O | -2.78% (inactive) |  |
| COc1ccc(/C=C/C(=O)OCC(=O)NC2CCCCCC2)cc1OC | -3.09% (inactive) |  |
| Cn1c(=O)[nH]c(=O)c2c1nc(Br)n2CCCCSc1nc2ccccc2o1 |  | 7.31 µM (active) |
| COC(=O)C1CC2=C(CC(C)(C)CC2=O)N(c2ccccc2)C1=O (stereo unspecified) | 11.7% (inactive) |  |
| COC(=O)c1cc2c(N)c(C(=O)c3ccc(Cl)cc3)sc2nc1C(OC)OC |  | 20.6 µM (active) |
| COc1ccc2sc(-c3ccc(S(C)(=O)=O)cc3)c(-c3ccc(C(N)=O)cc3)c2c1 |  | 25.9 µM (active) |
| O=C(NCCc1ccc(F)cc1)c1ccc(S(=O)(=O)N2CCCCC2)cc1 | 11.5% (inactive) |  |
| C=CC[C@H](CC(=O)NCCO)C(=O)N[C@@H](COC(=O)[C@@H](CC=C)Cc1ccc(F)cc1)Cc1c[nH]c2ccccc12 | 11.8% (inactive) |  |
| COc1cc(/C=C(\C#N)C(=O)Nc2ccc3ccccc3c2)c([N+](=O)[O-])cc1OC | 15.9% (inactive) |  |
